Screening data (PubChem BioAssay)
The full list was thinned out, with hits kept by preference.
Shiga inhibitor: Shiga toxin inhibition | AID 2315 | 9.2% of 290,000 active | Vero cells, Shiga toxin protein synthesis inhibition reporter | inhibition, % at 38.7 µM; in the data active means inhibition mostly above about 28%, no sharp cut-off; inactive means mostly below about 43%
VACV Venus inh: vaccinia inhibition (Venus reporter); AID 720580; 0.46% of 330,000 active; Potency, µM (doses to about 36.5 µM), most hits filed as inhibitors; Vaccinia virus Venus reporter expression, fluorescence; calls by dose curve; tested in A549 cells; further: nearly all actives have a fitted effect of over 30% in size
CHX counter: counter-screen for Shiga toxin inhibitors: cycloheximide protein synthesis inhibition; cell reporter, cycloheximide protein synthesis inhibition counterscreen; max response, %; 12% of 300,000 active; AID 2314; in the data active means max response mostly above about 13%, no sharp cut-off; inactive means mostly below about 14%; further: read at 38.3 µM for the half of the compounds with a filed dose
Vaccinia mCherry: inhibitors of vaccinia virus infection (mCherry reporter signal) | Vaccinia virus mCherry reporter infection, fluorescence | Potency, µM (titrated, usually from 36.5 µM), actives largely listed as inhibitors | 0.63% of 310,000 active | AID 720579; calls by dose curve; tested in A549 cells; further: nearly all actives have a fitted effect of over 35% in size
Lassa entry inh: blocks Lassa virus binding to or entry into cells; Lassa virus pseudotype entry inhibition, cell reporter; Potency, µM (top dose mostly 37.9 µM), usual class: inhibitors; 1.2% of 300,000 active; calls by dose curve; tested in HEK293 cells; further: nearly all actives have a fitted effect of over 50% in size
MARV entry inh: blocks Marburg virus binding to or entry into cells | Marburg virus pseudotyped entry inhibition, cell reporter | Potency, µM (series often up to 37.8 µM), hits mostly inhibitors | 1.8% of 300,000 active; calls by dose curve; tested in HEK293 cells
A number is an active result; [ ] = remark or other dose.

What do the screens show for `COc1ccc(C)cc1S(=O)(=O)N1CC(C)OC(C)C1` (stereo not drawn)?
Shiga inhibitor: inactive; VACV Venus inh: inactive; CHX counter: 38; Vaccinia mCherry: inactive; Lassa entry inh: inactive; MARV entry inh: inactive

Results for COC(=O)C1=CN(c2ccc(OC)cc2)C=C(C(=O)OC)C1c1ccc(C)c([N+](=O)[O-])c1 ?
Shiga inhibitor: inactive; VACV Venus inh: inactive; CHX counter: inactive; Vaccinia mCherry: inactive; Lassa entry inh: inconclusive; MARV entry inh: inconclusive

How did CC1=C(C(=O)OC2CCCCCCC2)C(c2cccc(O)c2)NC(=O)N1 (stereo not drawn) do in these assays?
Shiga inhibitor: inactive; VACV Venus inh: inactive; CHX counter: inactive; Vaccinia mCherry: inactive; Lassa entry inh: 1.8µM; MARV entry inh: inconclusive

What do the screens show for `CC(C)c1ccc(NC(=O)CSc2nc(=O)n(Cc3cccnc3)c3c2CCC3)cc1`?
VACV Venus inh: inactive; Vaccinia mCherry: inactive; Lassa entry inh: inactive

How did O=C(Nc1cccc(Cl)c1)OCCOC(=O)Nc1cccc(Cl)c1 do in these assays?
VACV Venus inh: inactive; Vaccinia mCherry: inactive; Lassa entry inh: inconclusive; MARV entry inh: inconclusive

How did O=C(Cc1ccc(Cl)c(Cl)c1)NC1CCCCCC1 do in these assays?
Shiga inhibitor: 79; VACV Venus inh: inactive; CHX counter: 12; Vaccinia mCherry: inactive; Lassa entry inh: inconclusive; MARV entry inh: inactive

How did CCOc1ccc(-c2cc(C(=O)Nc3ccc4c(c3)OCCO4)c3ccccc3n2)cc1 do in these assays?
Shiga inhibitor: 52.5; VACV Venus inh: inactive; CHX counter: 22.8; Lassa entry inh: inactive; MARV entry inh: inconclusive

What do the screens show for `Cc1cc(O)cc(O)c1C(=O)OC1(C)C(=O)C=C2C=C(/C=C/C(=O)O)OC=C2C1=O` (stereo not drawn)?
MARV entry inh: inactive

Results for COc1ccc(-c2nc3scc(CCNS(=O)(=O)c4ccc(C)cc4)n3n2)cc1 ?
VACV Venus inh: inactive; Vaccinia mCherry: inactive; Lassa entry inh: inactive

What do the screens show for `Cc1ccc(C(=O)Nc2cccnc2)cc1Cl`?
Shiga inhibitor: 41; VACV Venus inh: inactive; CHX counter: 26; Vaccinia mCherry: inactive; Lassa entry inh: inactive; MARV entry inh: inactive

How did N=c1c2c3c(sc2ncn1Cc1ccco1)CCCCC3 do in these assays?
Shiga inhibitor: inactive; VACV Venus inh: inactive; CHX counter: 21; Vaccinia mCherry: inactive; Lassa entry inh: inactive; MARV entry inh: inactive

What do the screens show for `C#CCOCCOCCOCCNc1nc(N2CCN(C(=O)CCCCCCCCCCNC(=O)[C@@H](CCC(=O)O)n3cc(CCCCCN)nn3)CC2)nc(N2CCN(C(=O)CCCCCCCCCCNC(=O)[C@H](CCCCN)n3cc(C[C@@H](C)CC)nn3)CC2)n1`?
VACV Venus inh: inconclusive; Vaccinia mCherry: inactive

How did COc1ccc(N=C2SC(CC(=O)Nc3ccccc3OC)C(=O)N2Cc2ccco2)cc1 (stereo not drawn) do in these assays?
Shiga inhibitor: 39.7; VACV Venus inh: inactive; CHX counter: 24.5; Vaccinia mCherry: inconclusive; Lassa entry inh: 16.4µM; MARV entry inh: inconclusive

Results for Cc1cccc(-c2noc(-c3ccc(NCC4CCCO4)c([N+](=O)[O-])c3)n2)c1 (stereo not drawn) ?
VACV Venus inh: inconclusive; Vaccinia mCherry: inconclusive; Lassa entry inh: inactive; MARV entry inh: inactive

What do the screens show for `CN(C(=O)CSc1nnc(-c2ccc(OC(F)F)cc2)n1N)C1CCS(=O)(=O)C1` (stereo not drawn)?
VACV Venus inh: inactive; Vaccinia mCherry: inactive; Lassa entry inh: inactive; MARV entry inh: inactive

Results for CN(C(=S)NC(=O)c1ccc(Cl)cc1)C1CCCCC1 ?
Shiga inhibitor: 71.6; VACV Venus inh: inactive; CHX counter: 49.5; Vaccinia mCherry: inactive; Lassa entry inh: inactive; MARV entry inh: inactive

Results for Cn1cccc1C(=O)N/N=C/c1c(Cl)cccc1Cl ?
Shiga inhibitor: 61; VACV Venus inh: inactive; CHX counter: 63; Vaccinia mCherry: inactive; Lassa entry inh: inconclusive; MARV entry inh: inactive

What do the screens show for `COc1ccc(C(=O)CSc2nnc(CNc3ccc(F)cc3)o2)cc1`?
Shiga inhibitor: inactive; VACV Venus inh: inactive; CHX counter: inactive; Vaccinia mCherry: inactive; MARV entry inh: inactive

Results for Cc1ccc(NC(=O)C(NC2CCCc3ccccc32)c2ccccc2)cc1Cl (stereo not drawn) ?
Shiga inhibitor: inactive; VACV Venus inh: inactive; CHX counter: 26.0; Vaccinia mCherry: inactive; Lassa entry inh: inconclusive; MARV entry inh: inconclusive

How did CCN1CCN(c2nc(Nc3ccc(C)c(C)c3)nc(N)c2[N+](=O)[O-])CC1 do in these assays?
Shiga inhibitor: inactive; VACV Venus inh: inactive; CHX counter: inactive; Vaccinia mCherry: inconclusive; Lassa entry inh: inactive; MARV entry inh: 16.4µM

How did Cc1cc(C)c(NC(=O)C2CCN(C(=O)N3CC(C)Oc4ccc(Cl)cc43)CC2)c(C)c1 (stereo not drawn) do in these assays?
VACV Venus inh: inactive; Vaccinia mCherry: inactive; Lassa entry inh: inconclusive

What do the screens show for `COc1ccc2cc(C(N)=O)c(=Nc3ccccc3)oc2c1`?
Shiga inhibitor: inactive; VACV Venus inh: inactive; CHX counter: inactive; Vaccinia mCherry: inactive; Lassa entry inh: inconclusive; MARV entry inh: inactive

How did Cn1nccc1C(=O)N/N=C/c1c(O)ccc2ccccc12 do in these assays?
Shiga inhibitor: 47; CHX counter: 28

How did Cc1ccc(NC(=O)CSc2nc3ccccc3nc2Cc2ccccc2F)cc1F do in these assays?
VACV Venus inh: inactive; Vaccinia mCherry: inactive; Lassa entry inh: inactive; MARV entry inh: inactive

How did O=C(O)CCC(=O)Nc1sc2c(c1C(=O)Nc1ccccc1)CCCCC2 do in these assays?
Shiga inhibitor: 40; VACV Venus inh: inactive; CHX counter: inactive; Vaccinia mCherry: inactive; Lassa entry inh: inconclusive; MARV entry inh: inconclusive

Results for CCOc1cc(/C=N/OC(C)=O)ccc1OCc1ccccc1 ?
Shiga inhibitor: inactive; VACV Venus inh: inactive; CHX counter: 11.7; Vaccinia mCherry: inactive; Lassa entry inh: inactive; MARV entry inh: inactive

How did COCC(=O)N(C)c1nnc(-c2ccc([N+](=O)[O-])cc2)s1 do in these assays?
Shiga inhibitor: inactive; VACV Venus inh: inactive; CHX counter: inactive; Vaccinia mCherry: inactive; Lassa entry inh: inactive; MARV entry inh: inactive

What do the screens show for `N#Cc1c(SCc2ccc(Cl)cc2)sc(C(=O)c2ccccc2)c1N`?
Shiga inhibitor: inactive; VACV Venus inh: inactive; CHX counter: inactive; Lassa entry inh: inconclusive; MARV entry inh: inactive

What do the screens show for `O=C(/C=C/c1ccccc1)Nc1ncn[nH]1`?
Shiga inhibitor: inactive; VACV Venus inh: inactive; CHX counter: 26; Vaccinia mCherry: inactive; Lassa entry inh: inconclusive; MARV entry inh: inconclusive

Results for COc1ccc2c(c1OC)C(=O)OC2Nc1ccccn1 (stereo not drawn) ?
Shiga inhibitor: inactive; VACV Venus inh: inactive; CHX counter: inactive; Lassa entry inh: inactive; MARV entry inh: inactive

How did Cc1ccc(N2CC(NC(=O)C3CCCC3)CC2=O)cc1C (stereo not drawn) do in these assays?
VACV Venus inh: inactive[7.34 µM]; Vaccinia mCherry: inactive[7.34 µM]; Lassa entry inh: inactive

Results for CSc1nccc(-c2cc(Cl)c3c(c2)CC(CNC(=O)c2nonc2C)O3)n1 (stereo not drawn) ?
VACV Venus inh: inactive; Vaccinia mCherry: inactive

How did CC(=O)NC(=S)Nc1sc2c(c1C#N)CCCCC2 do in these assays?
Shiga inhibitor: 84; VACV Venus inh: inactive; CHX counter: 30; Vaccinia mCherry: inactive; Lassa entry inh: inconclusive; MARV entry inh: inconclusive

What do the screens show for `O=P(CCCCCCCCCP(=O)(c1ccccc1)c1ccccc1)(c1ccccc1)c1ccccc1`?
Shiga inhibitor: inactive; VACV Venus inh: 16µM; CHX counter: inactive; Vaccinia mCherry: inconclusive; Lassa entry inh: inconclusive; MARV entry inh: inconclusive

How did C=CCC[C@@H](Cc1ccc(F)cc1)C(=O)OC[C@H](Cc1c[nH]c2ccccc12)NC(=O)[C@@H](CC=C)CC(=O)N[C@H](CO)Cc1ccccc1 do in these assays?
VACV Venus inh: inconclusive; Vaccinia mCherry: inactive
